The supplement of paper PMC10849652
About 8,800 targets were measured; listed, in parts, are those with a hit and a random draw of the rest. About 0.5% of all pairs of compound and target were hits. A number with no mark means an inactive call.

compound: CC1=C(C=C(C=C1)NC(=O)C2=CC(=CC=C2)N(C)C)NC(=O)C3=CC=C(C=C3)O; experiment: log2 fold change, soluble protein after heating vs DMSO (PISA); higher = thermal stabilisation; K562 lysate, 10 uM; active = over 0.2 and 3.5 SD of the protein, either way, in both replicates (recomputed)
In short: (§1)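 A 30 min treatment with 10 μM compound was applied to crude K562 extract at 1 mg/mL protein in PBS pH 7.4 with 1 mM MgCl2. Heating for 3 min spanned 48°C-58°C, after which aliquots were pooled, adjusted to 0.5% NP-40 at 4°C and spun at 21,000xg for 90 min. TMTpro 16plex LC-MS/MS of the supernatant, with channel sums equalised, gave values recorded as log-two fold change in thermal stability against solvent controls, from duplicates.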

Sequence of UniProt Q9NZM4 (Q9NZM4 whole entry, looked up): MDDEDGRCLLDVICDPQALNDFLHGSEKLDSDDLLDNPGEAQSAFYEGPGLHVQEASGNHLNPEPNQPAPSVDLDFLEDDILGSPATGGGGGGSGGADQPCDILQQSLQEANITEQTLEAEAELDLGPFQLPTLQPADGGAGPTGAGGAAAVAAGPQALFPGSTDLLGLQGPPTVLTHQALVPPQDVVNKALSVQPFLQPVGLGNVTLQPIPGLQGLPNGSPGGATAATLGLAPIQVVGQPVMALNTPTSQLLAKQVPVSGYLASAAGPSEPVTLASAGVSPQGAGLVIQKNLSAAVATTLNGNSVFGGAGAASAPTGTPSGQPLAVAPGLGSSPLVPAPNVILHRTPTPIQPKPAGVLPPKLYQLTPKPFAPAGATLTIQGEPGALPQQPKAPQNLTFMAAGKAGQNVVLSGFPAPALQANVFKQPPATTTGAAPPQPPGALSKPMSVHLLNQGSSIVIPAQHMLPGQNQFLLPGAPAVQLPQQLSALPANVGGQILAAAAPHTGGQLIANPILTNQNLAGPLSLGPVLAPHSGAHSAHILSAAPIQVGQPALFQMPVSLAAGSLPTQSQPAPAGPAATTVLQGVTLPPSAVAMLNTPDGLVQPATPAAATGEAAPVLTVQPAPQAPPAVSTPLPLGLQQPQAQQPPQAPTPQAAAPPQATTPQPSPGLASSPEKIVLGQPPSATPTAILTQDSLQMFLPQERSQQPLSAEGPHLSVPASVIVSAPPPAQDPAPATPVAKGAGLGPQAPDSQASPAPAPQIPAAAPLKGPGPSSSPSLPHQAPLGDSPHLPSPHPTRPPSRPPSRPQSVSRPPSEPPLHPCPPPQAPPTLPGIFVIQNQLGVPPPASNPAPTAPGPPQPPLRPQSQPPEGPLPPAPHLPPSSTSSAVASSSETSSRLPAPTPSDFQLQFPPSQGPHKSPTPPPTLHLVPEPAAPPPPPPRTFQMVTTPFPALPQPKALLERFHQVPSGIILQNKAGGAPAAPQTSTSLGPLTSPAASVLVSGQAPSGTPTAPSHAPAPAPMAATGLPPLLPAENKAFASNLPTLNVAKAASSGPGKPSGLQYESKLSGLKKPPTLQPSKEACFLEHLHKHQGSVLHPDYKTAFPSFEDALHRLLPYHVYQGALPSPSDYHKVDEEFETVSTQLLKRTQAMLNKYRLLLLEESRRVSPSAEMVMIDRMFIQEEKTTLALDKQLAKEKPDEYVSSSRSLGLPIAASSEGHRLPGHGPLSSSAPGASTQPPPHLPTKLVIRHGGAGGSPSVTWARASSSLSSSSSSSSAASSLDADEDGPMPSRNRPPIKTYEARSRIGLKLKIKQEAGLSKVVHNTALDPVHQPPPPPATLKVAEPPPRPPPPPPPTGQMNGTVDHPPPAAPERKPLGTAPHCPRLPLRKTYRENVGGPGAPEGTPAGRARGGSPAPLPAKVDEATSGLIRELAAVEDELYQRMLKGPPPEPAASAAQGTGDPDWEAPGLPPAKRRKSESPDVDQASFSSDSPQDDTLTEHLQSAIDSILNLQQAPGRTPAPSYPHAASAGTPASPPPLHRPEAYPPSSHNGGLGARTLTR
Sequence of UniProt Q9UQ88 (Q9UQ88 whole entry, looked up): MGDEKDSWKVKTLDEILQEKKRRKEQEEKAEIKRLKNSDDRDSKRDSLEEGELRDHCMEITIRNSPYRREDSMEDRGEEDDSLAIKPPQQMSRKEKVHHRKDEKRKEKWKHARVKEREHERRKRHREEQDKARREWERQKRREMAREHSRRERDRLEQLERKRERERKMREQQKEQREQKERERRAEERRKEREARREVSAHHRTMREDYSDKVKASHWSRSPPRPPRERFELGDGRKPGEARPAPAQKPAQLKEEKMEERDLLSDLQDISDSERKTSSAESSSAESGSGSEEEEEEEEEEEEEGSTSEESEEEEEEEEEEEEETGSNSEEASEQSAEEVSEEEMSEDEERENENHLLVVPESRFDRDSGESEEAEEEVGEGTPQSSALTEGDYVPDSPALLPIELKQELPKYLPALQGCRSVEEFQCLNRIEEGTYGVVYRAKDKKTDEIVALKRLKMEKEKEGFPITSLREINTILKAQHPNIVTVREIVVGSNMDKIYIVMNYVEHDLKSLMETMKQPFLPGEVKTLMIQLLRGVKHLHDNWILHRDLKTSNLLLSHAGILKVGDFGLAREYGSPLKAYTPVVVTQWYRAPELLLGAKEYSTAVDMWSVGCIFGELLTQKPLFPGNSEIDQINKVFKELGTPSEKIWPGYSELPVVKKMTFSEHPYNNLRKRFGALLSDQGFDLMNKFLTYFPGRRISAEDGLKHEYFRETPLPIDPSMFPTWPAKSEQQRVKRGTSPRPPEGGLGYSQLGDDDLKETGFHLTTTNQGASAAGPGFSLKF
Sequence of UniProt Q96LT7 (Q96LT7 whole entry, looked up): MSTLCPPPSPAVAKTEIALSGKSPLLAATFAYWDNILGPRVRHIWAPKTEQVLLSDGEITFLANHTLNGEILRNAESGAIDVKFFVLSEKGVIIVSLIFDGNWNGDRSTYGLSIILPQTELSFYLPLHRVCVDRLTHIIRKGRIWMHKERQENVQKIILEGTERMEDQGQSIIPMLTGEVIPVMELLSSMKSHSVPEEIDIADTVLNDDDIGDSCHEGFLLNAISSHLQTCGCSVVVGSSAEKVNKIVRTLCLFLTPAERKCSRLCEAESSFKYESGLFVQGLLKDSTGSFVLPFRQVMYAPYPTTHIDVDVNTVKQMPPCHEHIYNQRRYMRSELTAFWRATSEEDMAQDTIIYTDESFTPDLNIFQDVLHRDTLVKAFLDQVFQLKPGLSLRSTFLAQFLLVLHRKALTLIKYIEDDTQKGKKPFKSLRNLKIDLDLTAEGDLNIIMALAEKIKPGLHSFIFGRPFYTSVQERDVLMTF
Sequence of UniProt P55210 (P55210 whole entry, looked up): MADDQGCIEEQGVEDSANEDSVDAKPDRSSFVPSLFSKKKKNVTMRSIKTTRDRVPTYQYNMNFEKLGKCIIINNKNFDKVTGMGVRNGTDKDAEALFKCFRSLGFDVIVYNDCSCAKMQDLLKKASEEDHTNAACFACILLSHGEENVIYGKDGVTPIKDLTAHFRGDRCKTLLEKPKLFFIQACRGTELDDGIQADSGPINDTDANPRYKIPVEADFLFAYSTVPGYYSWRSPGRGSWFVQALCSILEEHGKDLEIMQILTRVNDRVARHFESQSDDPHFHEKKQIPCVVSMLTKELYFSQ
Sequence of UniProt Q9UNH5 (Q9UNH5 whole entry, looked up): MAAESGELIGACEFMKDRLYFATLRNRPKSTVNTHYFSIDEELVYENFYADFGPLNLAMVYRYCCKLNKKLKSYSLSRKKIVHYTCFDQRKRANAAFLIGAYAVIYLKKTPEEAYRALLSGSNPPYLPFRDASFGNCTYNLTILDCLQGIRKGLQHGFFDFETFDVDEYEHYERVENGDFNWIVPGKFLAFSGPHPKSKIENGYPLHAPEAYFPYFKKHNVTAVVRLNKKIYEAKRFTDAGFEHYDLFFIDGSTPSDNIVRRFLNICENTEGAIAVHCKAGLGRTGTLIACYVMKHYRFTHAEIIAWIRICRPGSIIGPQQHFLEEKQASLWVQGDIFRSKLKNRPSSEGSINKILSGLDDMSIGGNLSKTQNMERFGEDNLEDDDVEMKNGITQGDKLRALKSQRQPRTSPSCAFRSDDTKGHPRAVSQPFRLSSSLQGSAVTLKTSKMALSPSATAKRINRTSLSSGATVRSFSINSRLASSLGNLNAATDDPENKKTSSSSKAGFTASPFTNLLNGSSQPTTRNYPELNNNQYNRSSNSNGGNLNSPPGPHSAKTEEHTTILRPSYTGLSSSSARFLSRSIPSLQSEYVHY
Sequence of UniProt Q9BUK0 (Q9BUK0 whole entry, looked up): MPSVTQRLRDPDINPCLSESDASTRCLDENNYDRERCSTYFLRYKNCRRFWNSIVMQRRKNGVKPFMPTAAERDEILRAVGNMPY
Sequence of UniProt Q12983 (Q12983 whole entry, looked up): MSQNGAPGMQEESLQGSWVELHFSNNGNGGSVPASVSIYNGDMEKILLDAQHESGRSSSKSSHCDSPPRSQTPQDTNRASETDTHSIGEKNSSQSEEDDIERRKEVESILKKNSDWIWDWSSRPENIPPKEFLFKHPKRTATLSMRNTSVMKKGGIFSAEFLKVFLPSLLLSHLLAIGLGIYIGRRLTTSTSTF
Sequence of UniProt P30304 (P30304 whole entry, looked up): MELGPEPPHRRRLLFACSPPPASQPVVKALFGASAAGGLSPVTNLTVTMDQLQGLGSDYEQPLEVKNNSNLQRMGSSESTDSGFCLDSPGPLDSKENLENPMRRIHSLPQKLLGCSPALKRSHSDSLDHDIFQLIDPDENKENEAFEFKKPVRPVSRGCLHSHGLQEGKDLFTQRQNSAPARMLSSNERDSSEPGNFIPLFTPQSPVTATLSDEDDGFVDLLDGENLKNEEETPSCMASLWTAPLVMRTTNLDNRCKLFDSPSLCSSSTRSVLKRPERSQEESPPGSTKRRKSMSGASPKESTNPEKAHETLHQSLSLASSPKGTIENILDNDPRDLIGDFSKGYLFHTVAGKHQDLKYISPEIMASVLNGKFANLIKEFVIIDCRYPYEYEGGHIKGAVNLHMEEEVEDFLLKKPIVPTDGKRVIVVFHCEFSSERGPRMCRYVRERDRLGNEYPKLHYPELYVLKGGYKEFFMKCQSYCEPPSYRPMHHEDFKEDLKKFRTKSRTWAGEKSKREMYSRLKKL
Sequence of UniProt Q96L58 (Q96L58 whole entry, looked up): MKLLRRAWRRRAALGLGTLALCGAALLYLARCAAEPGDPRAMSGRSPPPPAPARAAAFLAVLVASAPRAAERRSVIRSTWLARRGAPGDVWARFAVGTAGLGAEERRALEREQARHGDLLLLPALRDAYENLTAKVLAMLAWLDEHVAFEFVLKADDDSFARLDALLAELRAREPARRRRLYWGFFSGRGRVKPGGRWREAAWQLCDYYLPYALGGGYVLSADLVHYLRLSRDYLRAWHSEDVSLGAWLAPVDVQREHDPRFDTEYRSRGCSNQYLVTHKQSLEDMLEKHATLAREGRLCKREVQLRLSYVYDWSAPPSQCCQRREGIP
Sequence of UniProt P0DMB2 (P0DMB2 whole entry, looked up): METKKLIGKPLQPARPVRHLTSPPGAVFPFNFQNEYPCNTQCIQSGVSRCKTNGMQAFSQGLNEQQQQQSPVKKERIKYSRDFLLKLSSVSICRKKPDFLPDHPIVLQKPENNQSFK

Q: With CDK2 (UniProt P24941) as the target, how does the log2 fold change read?
A: The log2 fold change was -0.003.

Q: ATG4D (UniProt Q86TL0) was tested. Which log2 fold change did it give?
A: Its log2 fold change is -0.052.

Q: How did the log2 fold change turn out when CASP7 isoform 3 (UniProt P55210) was run?
A: Its log2 fold change is -0.124.

Q: With BRD2 isoform 2 (UniProt P25440) as the target, how does the log2 fold change read?
A: Its log2 fold change is 0.049.

Q: With C15orf39 (UniProt Q6ZRI6) as the target, how does the log2 fold change read?
A: Its log2 fold change is 0.019.

Q: For CHD9 (UniProt Q3L8U1), which log2 fold change is on record?
A: Its log2 fold change is -0.023.

Q: For CCND3 (UniProt P30281), which log2 fold change is on record?
A: Its log2 fold change is -0.067.

Q: For CEP128 (UniProt Q6ZU80), which log2 fold change is on record?
A: The log2 fold change was -0.03.

Q: For CHCHD7 isoform 4 (UniProt Q9BUK0), which log2 fold change is on record?
A: The log2 fold change was 0.024.

Q: With C9orf72 (UniProt Q96LT7) as the target, how does the log2 fold change read?
A: The log2 fold change was -0.023.

Q: How did the log2 fold change turn out when C8orf88 (UniProt P0DMB2) was run?
A: Its log2 fold change is 0.022.

Q: For CAPNS1 (UniProt K7ES78), which log2 fold change is on record?
A: Its log2 fold change is -0.105.

Q: BICRA (UniProt Q9NZM4) was tested. Which log2 fold change did it give?
A: Its log2 fold change is -0.003.

Q: With CHD4, A0A2R8Y521 as the target, how does the log2 fold change read?
A: Its log2 fold change is 0.228.

Q: With CDK11A (UniProt Q9UQ88) as the target, how does the log2 fold change read?
A: The log2 fold change was 0.025.

Q: For CENPV (UniProt Q7Z7K6), which log2 fold change is on record?
A: The log2 fold change was -0.13.

Q: With CDC25A (UniProt P30304) as the target, how does the log2 fold change read?
A: Its log2 fold change is 0.015.

Q: With BUD13 (UniProt Q9BRD0) as the target, how does the log2 fold change read?
A: Its log2 fold change is -0.013.

Q: With CASC1 (UniProt Q6TDU7) as the target, how does the log2 fold change read?
A: Its log2 fold change is 0.097.

Q: With ATPSCKMT (UniProt Q6P4H8) as the target, how does the log2 fold change read?
A: Its log2 fold change is -0.001.

Q: With BNIP3 (UniProt Q12983) as the target, how does the log2 fold change read?
A: The log2 fold change was -0.047.

Q: CEP57L1 (UniProt Q8IYX8) was tested. Which log2 fold change did it give?
A: The log2 fold change was -0.044.

Q: With CCDC130 (UniProt P13994) as the target, how does the log2 fold change read?
A: Its log2 fold change is 0.072.

Q: CEP295 isoform 3 (UniProt Q9C0D2) was tested. Which log2 fold change did it give?
A: The log2 fold change was 0.

Q: CDC14A isoform 2 (UniProt Q9UNH5) was tested. Which log2 fold change did it give?
A: Its log2 fold change is 0.219.

Q: With B3GALT6 (UniProt Q96L58) as the target, how does the log2 fold change read?
A: The log2 fold change was -0.046.

compound: CC1=CC=C(C=C1)SC2=C3C=C(SC3=CN=C2)C(=O)N; experiment: as above
In short: as §1

Q: For CDK2 (UniProt P24941), which log2 fold change is on record?
A: The log2 fold change was -0.015.

Q: How did the log2 fold change turn out when CARHSP1 (UniProt H3BNU9) was run?
A: The log2 fold change was 0.107.

Q: Which log2 fold change does the source give for BAHCC1 (UniProt Q9P281) here?
A: The log2 fold change was 0.074.

Q: Which log2 fold change does the source give for CASP7 isoform 3 (UniProt P55210) here?
A: The log2 fold change was -0.052.

Q: With BRD2 isoform 2 (UniProt P25440) as the target, how does the log2 fold change read?
A: Its log2 fold change is 0.105.

Q: With CAPNS1 (UniProt U3KPR7) as the target, how does the log2 fold change read?
A: Its log2 fold change is 0.099.

Q: For CCAR2 (UniProt G3V119), which log2 fold change is on record?
A: Its log2 fold change is -0.047.

Q: ATE1 (UniProt O95260) was tested. Which log2 fold change did it give?
A: Its log2 fold change is -0.022.

Q: For CHCHD7 isoform 4 (UniProt Q9BUK0), which log2 fold change is on record?
A: Its log2 fold change is -0.061.

Q: C9orf72 (UniProt Q96LT7) was tested. Which log2 fold change did it give?
A: The log2 fold change was 0.038.

Q: For C6orf120 (UniProt Q7Z4R8), which log2 fold change is on record?
A: The log2 fold change was 0.126.

Q: With CAPNS1 (UniProt K7ES78) as the target, how does the log2 fold change read?
A: Its log2 fold change is -0.075.

Q: BICRA (UniProt Q9NZM4) was tested. Which log2 fold change did it give?
A: Its log2 fold change is -0.156.

Q: With CHD4, A0A2R8Y521 as the target, how does the log2 fold change read?
A: Its log2 fold change is 0.314.

Q: CDK11A (UniProt Q9UQ88) was tested. Which log2 fold change did it give?
A: The log2 fold change was -0.014.

Q: With CDC25A (UniProt P30304) as the target, how does the log2 fold change read?
A: The log2 fold change was 0.002.

Q: BNIP3 (UniProt Q12983) was tested. Which log2 fold change did it give?
A: Its log2 fold change is 0.003.

Q: For CDKL5 (UniProt O76039), which log2 fold change is on record?
A: Its log2 fold change is -0.019.

Q: With CEP295 isoform 3 (UniProt Q9C0D2) as the target, how does the log2 fold change read?
A: Its log2 fold change is 0.053.

Q: With CDC14A isoform 2 (UniProt Q9UNH5) as the target, how does the log2 fold change read?
A: The log2 fold change was 0.006.

Q: Which log2 fold change does the source give for CANX (UniProt D6RHJ3) here?
A: The log2 fold change was -0.008.
